Measured values published in the supplement of paper PMC11732987, “Enantioselective OTUD7B fragment discovery through chemoproteomics screening and high-throughput optimisation” (Communications Chemistry, 2025).

Key:
Experiment in all cases: log2 ratio of Biotin-Ahx-Ub-VS probe labelling (fragment/DMSO); higher = less target engagement (more negative = stronger competition), active = hit call of the paper (q ≤ 0.05, log2 ratio ≤ -1)
Settings in all cases: compound concentration: 200 uM; treatment time: 3 h
USP34 = USP34 (UniProt Q70CQ2)
Outline: (§1)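 Average log2 ratios of fragment over vehicle were obtained by unpaired t-test from global-median-normalised Spectronaut label-free quantities. Proteins with ≥2 unique peptides were included. HEK293T lysate (495 µg per sample) was treated in triplicate with fragment at 200 µM or vehicle for 3 h, then with Biotin-Ahx-Ub-VS at 0.5 µM final for 1 h, and labelled DUBs were NeutrAvidin-enriched and run by diaPASEF LC-MS/MS.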

USP36 = biological target: T1, USP36 (UniProt Q9P275)
T1 sequence (whole entry): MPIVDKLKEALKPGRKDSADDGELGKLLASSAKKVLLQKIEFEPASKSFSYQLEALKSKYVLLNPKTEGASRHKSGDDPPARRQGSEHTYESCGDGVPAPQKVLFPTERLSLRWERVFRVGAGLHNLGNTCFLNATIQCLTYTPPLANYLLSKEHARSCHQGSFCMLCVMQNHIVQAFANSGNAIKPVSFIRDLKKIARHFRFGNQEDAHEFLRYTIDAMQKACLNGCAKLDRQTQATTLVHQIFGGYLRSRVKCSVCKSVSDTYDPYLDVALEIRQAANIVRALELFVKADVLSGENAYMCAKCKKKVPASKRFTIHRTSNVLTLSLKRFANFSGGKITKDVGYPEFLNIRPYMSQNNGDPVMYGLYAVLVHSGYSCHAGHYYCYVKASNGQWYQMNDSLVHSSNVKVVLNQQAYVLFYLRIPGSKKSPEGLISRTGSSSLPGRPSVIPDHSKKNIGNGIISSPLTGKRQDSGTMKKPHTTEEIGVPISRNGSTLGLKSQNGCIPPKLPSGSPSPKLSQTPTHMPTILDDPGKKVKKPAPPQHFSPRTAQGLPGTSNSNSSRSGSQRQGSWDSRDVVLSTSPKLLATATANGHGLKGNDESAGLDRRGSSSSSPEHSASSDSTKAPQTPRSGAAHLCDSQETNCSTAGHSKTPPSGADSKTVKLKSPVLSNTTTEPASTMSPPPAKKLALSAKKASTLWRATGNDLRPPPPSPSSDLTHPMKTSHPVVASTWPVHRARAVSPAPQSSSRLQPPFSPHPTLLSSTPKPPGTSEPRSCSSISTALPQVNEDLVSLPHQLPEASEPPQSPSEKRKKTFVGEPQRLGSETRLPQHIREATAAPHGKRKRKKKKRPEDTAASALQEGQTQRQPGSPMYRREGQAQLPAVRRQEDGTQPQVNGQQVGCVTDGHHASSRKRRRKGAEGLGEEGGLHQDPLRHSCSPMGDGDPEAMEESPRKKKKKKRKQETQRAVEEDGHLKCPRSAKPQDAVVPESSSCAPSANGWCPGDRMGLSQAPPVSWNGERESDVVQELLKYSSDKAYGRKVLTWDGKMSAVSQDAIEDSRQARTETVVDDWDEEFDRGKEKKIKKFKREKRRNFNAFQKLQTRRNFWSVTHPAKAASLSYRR
Outline: as §1

USP38 = biological target: T2, USP38 (UniProt Q8NB14)
T2 sequence (whole entry): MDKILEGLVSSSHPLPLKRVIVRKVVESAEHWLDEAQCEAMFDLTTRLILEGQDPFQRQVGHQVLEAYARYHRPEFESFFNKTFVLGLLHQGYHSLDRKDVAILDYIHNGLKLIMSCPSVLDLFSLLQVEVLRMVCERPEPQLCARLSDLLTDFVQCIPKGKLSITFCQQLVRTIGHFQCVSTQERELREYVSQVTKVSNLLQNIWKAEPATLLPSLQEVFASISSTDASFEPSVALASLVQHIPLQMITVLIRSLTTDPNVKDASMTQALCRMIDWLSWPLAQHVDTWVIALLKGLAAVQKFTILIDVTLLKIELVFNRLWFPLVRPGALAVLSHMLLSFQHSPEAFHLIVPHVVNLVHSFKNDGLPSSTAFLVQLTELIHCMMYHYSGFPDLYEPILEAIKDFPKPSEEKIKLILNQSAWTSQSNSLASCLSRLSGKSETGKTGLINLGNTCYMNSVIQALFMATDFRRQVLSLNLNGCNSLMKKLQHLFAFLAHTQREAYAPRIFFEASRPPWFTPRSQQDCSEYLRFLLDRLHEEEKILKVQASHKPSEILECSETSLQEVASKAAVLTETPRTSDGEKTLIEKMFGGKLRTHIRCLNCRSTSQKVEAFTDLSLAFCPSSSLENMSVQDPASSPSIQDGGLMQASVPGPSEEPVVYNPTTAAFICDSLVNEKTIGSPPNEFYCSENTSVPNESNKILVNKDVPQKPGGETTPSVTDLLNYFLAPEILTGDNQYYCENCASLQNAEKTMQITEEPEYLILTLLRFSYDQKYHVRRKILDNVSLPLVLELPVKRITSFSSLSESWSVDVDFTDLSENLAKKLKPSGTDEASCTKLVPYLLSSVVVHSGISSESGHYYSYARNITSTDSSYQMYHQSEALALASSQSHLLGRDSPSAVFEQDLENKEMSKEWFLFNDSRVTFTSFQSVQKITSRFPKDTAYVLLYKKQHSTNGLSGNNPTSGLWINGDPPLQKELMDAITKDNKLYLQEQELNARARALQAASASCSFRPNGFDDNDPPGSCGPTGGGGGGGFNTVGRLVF
Outline: as §1

USP39 = biological target: T3, USP39 (UniProt Q53GS9)
T3 sequence (whole entry): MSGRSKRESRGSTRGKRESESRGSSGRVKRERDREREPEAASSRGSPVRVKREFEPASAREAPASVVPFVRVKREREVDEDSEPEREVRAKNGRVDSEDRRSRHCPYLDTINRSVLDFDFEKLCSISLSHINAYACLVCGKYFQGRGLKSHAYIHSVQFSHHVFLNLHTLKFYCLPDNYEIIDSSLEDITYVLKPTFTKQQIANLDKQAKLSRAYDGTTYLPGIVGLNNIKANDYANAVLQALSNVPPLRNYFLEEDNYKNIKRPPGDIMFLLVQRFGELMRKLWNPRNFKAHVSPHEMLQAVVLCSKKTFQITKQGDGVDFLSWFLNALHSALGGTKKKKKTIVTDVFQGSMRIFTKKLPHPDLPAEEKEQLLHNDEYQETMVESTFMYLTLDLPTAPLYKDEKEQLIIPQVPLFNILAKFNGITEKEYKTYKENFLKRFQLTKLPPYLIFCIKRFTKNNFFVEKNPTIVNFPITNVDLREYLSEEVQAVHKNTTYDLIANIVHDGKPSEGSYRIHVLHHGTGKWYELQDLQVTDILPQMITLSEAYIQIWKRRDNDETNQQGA
Outline: as §1

USP4 = biological target: T4, USP4 (UniProt Q13107)
T4 sequence (whole entry): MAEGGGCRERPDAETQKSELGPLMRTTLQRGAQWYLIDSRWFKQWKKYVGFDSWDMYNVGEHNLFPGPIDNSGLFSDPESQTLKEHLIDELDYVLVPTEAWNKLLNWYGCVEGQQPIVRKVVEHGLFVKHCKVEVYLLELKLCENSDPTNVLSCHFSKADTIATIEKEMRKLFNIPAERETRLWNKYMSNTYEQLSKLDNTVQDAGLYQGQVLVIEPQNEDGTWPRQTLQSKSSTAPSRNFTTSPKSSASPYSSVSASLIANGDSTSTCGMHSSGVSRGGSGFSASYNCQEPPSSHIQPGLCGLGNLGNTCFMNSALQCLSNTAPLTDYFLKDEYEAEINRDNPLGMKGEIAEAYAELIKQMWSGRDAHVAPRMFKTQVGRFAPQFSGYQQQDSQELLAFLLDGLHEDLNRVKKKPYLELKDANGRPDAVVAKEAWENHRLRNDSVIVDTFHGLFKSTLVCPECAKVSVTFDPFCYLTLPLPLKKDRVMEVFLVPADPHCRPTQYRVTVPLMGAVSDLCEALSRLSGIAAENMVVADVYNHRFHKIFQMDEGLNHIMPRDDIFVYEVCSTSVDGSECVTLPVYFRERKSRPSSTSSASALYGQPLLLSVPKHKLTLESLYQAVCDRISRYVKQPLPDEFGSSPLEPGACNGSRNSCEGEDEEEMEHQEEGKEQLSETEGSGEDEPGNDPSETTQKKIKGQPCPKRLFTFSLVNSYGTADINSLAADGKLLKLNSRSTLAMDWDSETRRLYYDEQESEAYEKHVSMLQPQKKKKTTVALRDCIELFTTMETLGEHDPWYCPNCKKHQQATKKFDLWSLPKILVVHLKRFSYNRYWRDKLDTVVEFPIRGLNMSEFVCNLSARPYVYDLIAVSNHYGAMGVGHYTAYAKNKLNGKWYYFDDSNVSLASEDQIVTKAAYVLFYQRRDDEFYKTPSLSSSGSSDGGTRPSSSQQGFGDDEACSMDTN
Outline: as §1

Measured: log2 ratio of Biotin-Ahx-Ub-VS probe labelling

USP34, sequence (Q70CQ2 whole entry, the tested form may be a part): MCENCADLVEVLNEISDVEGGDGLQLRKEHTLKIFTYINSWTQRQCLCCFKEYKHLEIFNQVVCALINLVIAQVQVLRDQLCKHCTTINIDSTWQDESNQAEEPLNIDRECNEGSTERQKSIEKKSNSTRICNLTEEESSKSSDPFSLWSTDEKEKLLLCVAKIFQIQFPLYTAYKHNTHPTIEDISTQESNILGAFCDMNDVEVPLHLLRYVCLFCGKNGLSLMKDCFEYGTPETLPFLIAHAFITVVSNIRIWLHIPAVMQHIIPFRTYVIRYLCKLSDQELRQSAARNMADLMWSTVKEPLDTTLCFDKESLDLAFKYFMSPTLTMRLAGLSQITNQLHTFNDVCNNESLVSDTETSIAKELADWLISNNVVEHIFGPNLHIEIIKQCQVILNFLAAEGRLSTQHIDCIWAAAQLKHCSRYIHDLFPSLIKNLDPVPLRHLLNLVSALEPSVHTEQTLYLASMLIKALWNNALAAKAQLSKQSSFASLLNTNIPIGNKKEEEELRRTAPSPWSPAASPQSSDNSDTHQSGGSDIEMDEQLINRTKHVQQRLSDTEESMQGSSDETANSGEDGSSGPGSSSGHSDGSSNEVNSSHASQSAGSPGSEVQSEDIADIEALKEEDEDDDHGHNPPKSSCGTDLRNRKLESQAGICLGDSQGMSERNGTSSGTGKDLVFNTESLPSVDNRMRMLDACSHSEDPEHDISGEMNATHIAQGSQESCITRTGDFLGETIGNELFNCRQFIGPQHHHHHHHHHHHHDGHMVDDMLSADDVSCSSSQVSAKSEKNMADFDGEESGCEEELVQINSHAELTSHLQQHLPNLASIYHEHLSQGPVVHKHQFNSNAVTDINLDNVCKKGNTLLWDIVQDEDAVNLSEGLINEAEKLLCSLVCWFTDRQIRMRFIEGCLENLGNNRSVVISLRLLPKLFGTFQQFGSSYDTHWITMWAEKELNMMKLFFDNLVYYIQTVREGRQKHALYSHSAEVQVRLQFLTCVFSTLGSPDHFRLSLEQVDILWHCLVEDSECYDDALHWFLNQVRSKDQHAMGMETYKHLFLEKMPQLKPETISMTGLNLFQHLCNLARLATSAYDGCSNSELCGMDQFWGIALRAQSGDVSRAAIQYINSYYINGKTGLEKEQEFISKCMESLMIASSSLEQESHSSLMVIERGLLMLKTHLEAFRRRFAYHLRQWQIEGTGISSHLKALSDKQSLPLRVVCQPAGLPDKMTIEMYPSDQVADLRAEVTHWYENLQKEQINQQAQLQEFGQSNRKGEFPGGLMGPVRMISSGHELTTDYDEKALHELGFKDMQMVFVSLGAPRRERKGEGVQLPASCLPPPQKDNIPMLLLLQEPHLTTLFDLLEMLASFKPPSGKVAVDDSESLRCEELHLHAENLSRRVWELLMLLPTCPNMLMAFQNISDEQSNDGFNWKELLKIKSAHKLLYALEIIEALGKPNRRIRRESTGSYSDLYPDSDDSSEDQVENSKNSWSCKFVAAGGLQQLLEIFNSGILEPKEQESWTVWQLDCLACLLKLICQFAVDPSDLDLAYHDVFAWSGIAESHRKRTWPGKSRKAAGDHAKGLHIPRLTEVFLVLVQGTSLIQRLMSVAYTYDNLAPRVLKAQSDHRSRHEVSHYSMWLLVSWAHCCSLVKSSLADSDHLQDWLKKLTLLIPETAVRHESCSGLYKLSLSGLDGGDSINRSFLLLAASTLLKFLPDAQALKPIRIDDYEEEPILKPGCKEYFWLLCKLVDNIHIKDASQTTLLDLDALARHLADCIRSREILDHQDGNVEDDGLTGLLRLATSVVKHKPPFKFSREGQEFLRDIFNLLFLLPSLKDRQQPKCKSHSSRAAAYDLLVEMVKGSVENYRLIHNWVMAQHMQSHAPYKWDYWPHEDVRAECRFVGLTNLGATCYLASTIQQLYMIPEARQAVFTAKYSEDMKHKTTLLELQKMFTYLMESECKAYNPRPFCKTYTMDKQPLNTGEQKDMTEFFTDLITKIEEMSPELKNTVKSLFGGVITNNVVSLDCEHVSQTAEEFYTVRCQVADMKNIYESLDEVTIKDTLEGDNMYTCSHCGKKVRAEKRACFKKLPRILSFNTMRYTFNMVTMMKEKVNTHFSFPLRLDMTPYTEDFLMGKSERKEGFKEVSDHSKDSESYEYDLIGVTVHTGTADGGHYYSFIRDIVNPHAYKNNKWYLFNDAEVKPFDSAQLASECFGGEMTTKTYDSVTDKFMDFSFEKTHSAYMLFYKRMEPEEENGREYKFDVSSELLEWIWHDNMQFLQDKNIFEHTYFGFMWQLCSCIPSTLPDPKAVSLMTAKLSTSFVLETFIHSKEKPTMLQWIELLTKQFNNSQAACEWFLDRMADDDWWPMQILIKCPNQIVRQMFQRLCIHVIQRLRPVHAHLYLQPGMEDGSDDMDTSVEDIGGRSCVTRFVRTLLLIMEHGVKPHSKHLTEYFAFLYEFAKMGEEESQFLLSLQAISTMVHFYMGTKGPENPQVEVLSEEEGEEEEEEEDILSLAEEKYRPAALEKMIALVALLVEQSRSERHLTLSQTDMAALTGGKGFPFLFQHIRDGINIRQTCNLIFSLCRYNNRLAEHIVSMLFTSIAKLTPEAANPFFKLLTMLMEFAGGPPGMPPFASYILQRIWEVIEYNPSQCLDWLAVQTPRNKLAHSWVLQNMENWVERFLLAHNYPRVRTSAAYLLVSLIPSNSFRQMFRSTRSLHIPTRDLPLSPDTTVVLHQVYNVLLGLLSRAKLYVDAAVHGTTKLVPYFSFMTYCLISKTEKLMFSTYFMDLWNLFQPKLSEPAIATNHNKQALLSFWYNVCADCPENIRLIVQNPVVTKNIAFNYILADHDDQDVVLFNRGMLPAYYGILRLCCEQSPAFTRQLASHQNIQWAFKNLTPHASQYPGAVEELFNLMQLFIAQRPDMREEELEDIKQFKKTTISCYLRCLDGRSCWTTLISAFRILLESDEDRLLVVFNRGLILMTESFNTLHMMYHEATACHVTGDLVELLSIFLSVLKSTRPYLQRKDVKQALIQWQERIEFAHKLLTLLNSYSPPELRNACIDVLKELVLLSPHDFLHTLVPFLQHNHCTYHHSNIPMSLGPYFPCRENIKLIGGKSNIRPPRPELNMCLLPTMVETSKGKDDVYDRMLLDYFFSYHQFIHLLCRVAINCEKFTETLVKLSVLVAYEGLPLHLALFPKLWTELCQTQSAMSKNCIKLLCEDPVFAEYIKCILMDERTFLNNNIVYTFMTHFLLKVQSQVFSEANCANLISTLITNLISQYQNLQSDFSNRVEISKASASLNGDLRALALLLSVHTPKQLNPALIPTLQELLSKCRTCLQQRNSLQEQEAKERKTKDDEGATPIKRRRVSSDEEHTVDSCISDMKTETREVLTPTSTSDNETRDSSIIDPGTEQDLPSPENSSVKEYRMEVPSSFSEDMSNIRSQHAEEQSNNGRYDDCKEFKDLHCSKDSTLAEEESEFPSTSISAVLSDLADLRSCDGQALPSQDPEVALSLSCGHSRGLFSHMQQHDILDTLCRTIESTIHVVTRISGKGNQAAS

O=C(CCl)NC1CCCCNC1=O (stereo not given)
inactive: USP34 -0.126 | USP36 -0.314 | USP38 -0.0226 | USP39 0.0502 | USP4 -0.25
